Screening results from PubChem.
DUX4 txn inh – blocks DUX4-driven transcriptional activation. activity change, negative = inhibition, % (test concentration not listed). 293T-iDUX4 ZSCAN4-Gaussia luciferase reporter, 24 h; active compounds read low. 37,000 tested, 0.8% active;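 active = mean inhibition of at least 10% in the main channel, exceeding the control channel by a set limit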
Large screens that a line does not name were inactive. This is one part of a sample in which hits are shown more often than they occur.

COC(=O)[C@@H]1[C@@H](CO)[C@@H]2Cn3c(ccc(C4=CCCC4)c3=O)[C@H]1N2CC1CCCC1	none
O=C(Cc1ccccc1)N1CCCCN2[C@H](CO)[C@@H](c3ccc(C#CC4(O)CCCC4)cc3)[C@@H]2C1	none
O=C(Cc1ccncc1)N1CCCCN2[C@H](CO)[C@H](c3ccc(C#Cc4ccccc4F)cc3)[C@@H]2C1	DUX4 txn inh -39
O=C(Cc1ccncc1)N1CCCCN2[C@H](CO)[C@@H](c3ccc(-c4ccncc4)cc3)[C@H]2C1	none
CC(=O)N1[C@@H]2Cn3c(ccc(-c4cccc(C(=O)N(C)C)c4)c3=O)[C@H]1[C@@H](C(=O)O)[C@@H]2CO	none
